The entries come from a sample that favours hits as a whole.
RmlC RmlD mix – inhibitors of RmlC and RmlD coupled enzymes. RmlC/RmlD coupled enzyme inhibition, 384-well mixture HTS. inhibition, % at 5.5 µM. hit rate 0.39% among 110,000. AID 1532; in the data active means inhibition above about 30%, passing the limit was not always enough
HIV RNase H inh – blocks HIV-1 RNase H cleavage of RNA/DNA duplex. P04585. RT-RNase H RNA/DNA duplex cleavage, fluorescence. inhibition, % at 10 µM. hit rate 1.9% among 65,000; in the data active means inhibition above about 50%
RmlCD artifact – RmlC/RmlD fluorescence artifact, counter-screen; calls only; shares compounds with RmlC RmlD mix; RmlC/RmlD assay fluorescence artifact counter-screen; hit rate 96% among 360; AID 1696; call rule not given here;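 further: compound alone with no enzyme and no substrates present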
Starred values were filed as active, the others as inactive; i = inactive; / = not tested or not shown; + = active, no number.

SMILES | RmlC RmlD mix | HIV RNase H inh | RmlCD artifact
COCCN=C1Sc2nc3ccc(C)cc3cc2CN1Cc1ccco1 | 9 | / | /
O=C(NCc1ccco1)c1cc2ccc(O)cc2oc1=O | 86* | 7 | +
CC(=O)Nc1c(OC(C)=O)ccc2c(C)cc(=O)oc12 | + | -16 | +
COC(=O)c1c(N)n(CCCN2CCOCC2)c2nc3ccccc3nc12 | -6 | / | /
O=C(O)C1=C[C@H](c2cccs2)C[C@H](OCc2ccc(CO)cc2)O1 | 28 | / | /
CC(C)C[C@@H](CSc1ccc(Br)cc1)N1CCN(CC(C)C)CCC1=O | 7 | / | /
Cc1cc(C(=O)COC(=O)C2=NNC(=O)CC2)c(C)n1-c1cccc(C(F)(F)F)c1 | 8 | / | /
COc1ccc(C2=NOC(C)(c3nnc(-c4ccc(F)cc4)o3)C2)cc1 (stereo unspecified) | 2 | / | /
CCCCCCc1cc2cc(-c3nnc(-c4ccccc4OC)o3)c(=O)oc2cc1O | 181* | / | +
CC(C)Cn1c(N)c(C(=O)COC(=O)c2cc(-c3ccccc3)nc3ccccc23)c(=O)n(C)c1=O | -2 | / | /
O=C1c2oc3ccccc3c(=O)c2C(c2ccc(Cl)cc2)N1c1ncccn1 (stereo unspecified) | / | -13 | /
CCOCC(=O)Nc1c(C(=O)Nc2ccc(OC)cc2OC)oc2ccccc12 | -7 | 17 | /
COc1ccccc1-c1c(C)oc2c(CN3CCN(C)CC3)c(O)ccc2c1=O | 43* | -10 | +
CN(C)C(=O)COC(=O)c1cc(Cl)cc(Cl)c1N | 36* | / | +
C=CCN(C(=O)COc1ccccc1)c1nnc(-c2ccncc2)s1 | 154* | / | +
CCCCNC(=O)c1c(N)n(Cc2ccc3c(c2)OCO3)c2nc3ccccc3nc12 | -101 | / | /
CCn1c(=O)cc(SCC(=O)N2CCOCC2)c2ccccc21 | 13 | -28 | /
CCOC(=O)c1c(C)nc2sc3c(c2c1-c1ccc(OC)cc1)NC(c1ccc(OC)cc1)NC3=O (stereo unspecified) | 9 | / | /
O=C(c1c(F)c(F)c(F)c(F)c1F)N1CCc2ccccc21 | -63 | 0 | /
N#Cc1c(C(F)(F)F)cc(C2CC2)[nH]c1=O | 40* | 1 | +
Cc1sc2c(c1C)CN(Cc1ccco1)CN2C(=O)c1ccccc1 | / | -6 | /
COc1ccc(CCNS(=O)(=O)c2cccc(C(=O)O)c2)cc1OC | / | -9 | /
CCOCCn1c(SCc2ccccc2)nc2c1c(=O)[nH]c(=O)n2C | -2 | -32 | /
Cc1cc(NCCCN2CCOCC2)n2c(nc3ccccc32)c1C#N | 71* | -15 | +
CCC(Sc1nc2c(c(=O)n1CC)SC(C)C2)C(=O)OC (stereo unspecified) | 5 | / | /
SMILES | RmlC RmlD mix | HIV RNase H inh | RmlCD artifact
CCC1CCc2c(sc(N)c2C(N)=O)C1 (stereo unspecified) | 5 | / | /
CC(C)CN(Cc1c(O)ccc2c3c(c(=O)oc12)CCC3)CC(C)C | 95* | / | +
COc1ccc2cc(-c3nc4ccccc4n3C)c(=O)oc2c1 | 31* | / | +
CCN(CC)Cc1c(O)c(Cl)cc2c(C)c(C)c(=O)oc12 | 68* | / | +
COc1cc(-c2nc3ccccn3c2/N=C/c2ccccc2)ccc1O | 67* | / | +
O=C(NCc1cccs1)C1CCCN(S(=O)(=O)c2cccs2)C1 (stereo unspecified) | -1 | -11 | /
Cc1cc(C(=O)CSc2nnc(-c3cccs3)o2)c(C)n1-c1ccccc1 | -42 | -8 | /
NS(=O)(=O)c1ccc(N2N=C(c3ccccc3)CC2c2ccc(F)cc2)cc1 (stereo unspecified) | 149* | / | +
CCCCCC(=O)N(O)C1CC(=O)N(c2ccccc2)C1=O (stereo unspecified) | 6 | 16 | /
COC(=O)C1=CNC=C(C(=O)OC)C1c1cccc(OC)c1 | 50* | -10 | +
COc1ccc(N2C(=O)CC(Sc3nnc(-c4ccccc4)o3)C2=O)cc1 (stereo unspecified) | -2 | -1 | /
CN(C(=O)c1cccc(C#N)c1)c1nnc(-c2ccccn2)s1 | 36* | -15 | +
O=C(c1cc(-c2cccs2)on1)N1CCN(c2ccc(F)cc2)CC1 | 11 | -8 | /
COc1ccccc1OC(=O)c1cc(Cl)nc2ccccc12 | 10 | / | /
COC(=O)C1Sc2[nH]c(=O)sc2C2c3ccccc3OC(=O)C12 (stereo unspecified) | -12 | -1 | /
COC(C[C@@H]1O[C@@H]1[C@H](O)COCc1ccccc1)OC | -7 | / | /
COc1ccc(C)cc1NC(=O)c1cnc2n(c1=O)CCS2 | 7 | 2 | /
CCOc1ccc(-c2cc(C(=O)O)c3ccccc3n2)cc1 | 32* | / | +
Cc1cc(C)c(NC(=O)c2ccc(CN3CCc4ccccc4C3)cc2)c(C)c1 | -13 | / | /
C/C(=N\NC(=S)NC(C)C)c1ccc(-n2ccnc2)cc1 | 0 | / | /
O=C(Cn1nc(C(F)(F)F)c2c1CCCC2)NCc1ccco1 | 5 | 1 | /
Cc1cccc(C)c1NC(=O)COc1cccc(/C=N/NC(=O)C(=O)NCc2ccccc2)c1 | -7 | / | /
Cc1cc(=O)oc2c(CN3CCCCC3)c(O)c(Cl)cc12 | 94* | -2 | +
Cc1cc(C(=O)CSc2nnc(-c3cccs3)n2Cc2ccccc2)c(C)n1C | -13 | -47 | /
Cc1ccc(NC(=O)c2cc(-c3ccc(C)o3)nc3ccccc23)cc1 | -11 | / | /
SMILES | RmlC RmlD mix | HIV RNase H inh | RmlCD artifact
Oc1cccc2cc3cccc(O)c3c(O)c12 | 6 | / | /
CCOC(=O)c1cn2c3c(c(F)c(F)c(F)c3c1=O)SC(N1CCCC1)=N2 | / | -5 | /
c1ccc(OCc2nn3c(Cn4cnc5ccccc54)nnc3s2)cc1 | 8 | 38 | /
O=C(NNC(=O)c1cc(-c2ccco2)nc2ccccc12)c1ccccc1 | / | / | +
O=C(N/N=C/c1ccc(F)c(F)c1)c1cc2c(s1)-c1ccccc1CC2 | -111 | / | /
C/C=C/Cn1c(SCCCc2ccccc2)nc2c1c(=O)[nH]c(=O)n2C | -6 | -14 | /
O=S(=O)(NCc1cn2ccccc2n1)c1cc(F)ccc1F | 8 | -27 | /
O=C(O)C(NC(=O)c1ccccc1)=C(Cl)Cl | -8 | / | /
CCOc1cc(/C=C2/C(=N)N3C=CSC3=NC2=O)ccc1OCCCOc1ccccc1C | 40* | / | +
N[C@@H](Cc1ccc(O)cc1)c1nnc([C@H](CC(=O)O)NC(=O)C2CCNCC2)o1 | -3 | / | /
CC(=O)c1ccc(NC(=S)N2C(C)CCCC2C)cc1 (stereo unspecified) | -14 | / | /
COc1ccc(Cl)cc1N(CC(=O)Nc1ccc2c(c1)OCCO2)S(C)(=O)=O | 1 | -5 | /
N#Cc1c2c(c(-c3ccco3)[nH]c1=O)CCCC2 | -5 | -7 | /
CC(C)(O[C@@H]1O[C@H](CO)[C@@H](O)[C@H](O)[C@H]1O)[C@H]1Cc2cc3ccc(=O)oc3cc2O1 | 56* | / | +
CC1Cc2ccccc2N1C(=O)c1cc2c(=O)n3ccccc3nc2n1C (stereo unspecified) | 4 | -7 | /
CCN(CC)c1ccc(N2C(=O)/C(=C/c3cccnc3)SC2=S)cc1 | -4 | / | /
Cc1nc(NC(=O)c2ccccc2)sc1C1(C)CC(c2c(Cl)cccc2Cl)=NO1 (stereo unspecified) | -1 | / | /
N=c1c(C(=O)NCc2ccc(F)cc2)cc2c(=O)n3ccccc3nc2n1Cc1cccnc1 | 53* | / | +
CN(C)S(=O)(=O)c1ccc(-c2cn3ccccc3n2)cc1 | 40* | / | +
COc1ccccc1-c1c(C)oc2c(CN3CCN(CCO)CC3)c(O)ccc2c1=O | / | -2 | i

Screening results (PubChem BioAssay)
